Results on eleven molecules are retold here after the supplement of paper PMC10105736.

Values without a mark were called inactive.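 The calls were made as follows: active = MAPPIT score above the 99th percentile of random reference set scores in the same batch; inactive = at or below it.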

Assay in all cases: MAPPIT interaction score (arbitrary units); higher = stronger binary interaction signal, active = hit call of the paper
One assay addresses nSyb. As to conditions: MAPPIT configuration: N-N; pair source set: DPIM.
The next assay has as its target orb. The conditions noted are these: MAPPIT configuration: N-N; pair source set: DPIM.
The target in another assay is mwh. As to conditions: MAPPIT configuration: N-N; pair source set: Curagen_high_conf.
The target of another assay is nw. As to conditions: MAPPIT configuration: N-N; pair source set: RRS.
For another assay, the target named is msl-2. As to conditions: pair source set: Lit-BM-16.
The target of a further assay is nos. The conditions noted are these: MAPPIT configuration: N-N; pair source set: Curagen_high_conf.
In a further assay the target is msd5. The conditions noted are these: MAPPIT configuration: N-N; pair source set: Curagen_low_conf.
The target in the next assay is ninaD. The conditions noted are these: MAPPIT configuration: N-C; pair source set: screen_4.
A further assay addresses opa. The conditions noted are these: MAPPIT configuration: N-N; pair source set: Finley_Y2H.
Another assay has as its target prd. The conditions noted are these: MAPPIT configuration: N-N; pair source set: Finley_Y2H.
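Also: HEK293T cells with Epo stimulation, STAT-responsive firefly luciferase reporter, fold induction versus unstimulated cells divided by the larger fold induction of two negative controls lacking either bait or prey.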

B1: mRpL13 (protein)
chain: MSIAKRVQQWATFARTWHIYDCTWQNPFESAKLVKTHLLGLQKPIYHPMNDCGDHVVLINTREIALPGDEWVKRVYFHHTGYPGGASWTLAWQLHEKDPTMVMKKAVYNSMRGNLQRRHTMQRLHLFADDQVPEEILQNVTNQIRTPRSIPQRLDHIDKETLENFPNIMDYPKDYILR
Regarding B1, the MAPPIT interaction score with nSyb was -0.207.

B2: eIF3c (protein)
chain: MSRFFANGSESESESSEEEIQATNFNKASAFQFSDDEEEVKRVVRSTKEKRYENLTSIIKTIRNHKKIKDIPNTLSSFEDLTRAYQKALPVISKEENGITPRFYIRCLAELEDFINEVWEDREGRKNLSKNNSKSLGTLRQKVRKYIKDFEDDLSRFREAPDQESEAEDEVVALESDGGDAGDDSDAGVKPTEAVPKAVKSAPAKAAPADDDDSDDSIDWDSDSESETESSDDENQYQNMRERFLKRTTEKEEKDDDKRKDKRKEQKTKIRKRAEDDEDGEWETVVKGHVVEKPKMFEKDAEIDVPLVLAKLLEIMSARGKKRTDRRLQIDLLFELRDISDQHNLGTAVSVKIHFNIISAIYDYNQKISEPMKLEHWALLLEVMQSMMKLLLANADIIMSESVAEEHEEYATSPFYVRGCPLAAVERLDDEFVKLLKECDPHSNDYVSRLKDEVNVVKTIELVLQYFERSGTNNERCRIYLRKIEHLYYKFDPEVLKKKRGELPATTSTSVDVMDKLCKFIYAKDDTDRIRTRAILAHIYHHAMHDNWFQARDLVLMSHLQDNIDAADPATRILYNRMMANLGLCAFRQGNVKDAHHCLVDLMVTGKPKELLAQGLLPQRQHERSAEQEKIEKQRQMPFHMHINLELLECVYLVSAMLLEIPYIAAHEFDARRRMISKTFYQQLRSSERQSLVGPPESMREHVVAAAKAMRCGNWQACANFIVNKKMNTKVWDLFYESDRVREMLTKFIKEESLRTYLFTYSNVYTSISIPSLAQMYELPVPKVHSIISKMIINEELMASLDDPSETVGMHRSEPSRLQALAMQFVDKVTNLVDVNEKVFDMKQGNFFQRGNMGNRGDRGYNRNQNNQGGNWLGQRRDRNNRNRNQRGHHKNNQDRQQQQQQQVQTIDEE
As for B2, the MAPPIT interaction score with nSyb is 0.214.

B3: ND-ACP (protein)
chain: MSFTQIARSCSRLAATLAPRRVASGILIQSQASRMMHRIAVPSMTSQLSQECRGRWQTQLVRKYSAKPPLSLKLINERVLLVLKLYDKIDPSKLNVESHFINDLGLDSLDHVEVIMAMEDEFGFEIPDSDAEKLLKPADIIKYVADKEDVYE
With B3, the MAPPIT interaction score in the assay with orb was 0.0809.

B4: vilya (protein)
chain: MAKSQAGQTVEPEASKLWIHCNSCCALFCDKKHTFFLLACHHVFCERCVKVSAGRTPSDAPIFECSTCRRSVRGRQLTNSMPNHFKQLFHPEPFTIGNDFVETFQRGNHRHFDKYKERKELEMDKLFKDIEVAKSVCQKRFLEAQMLRVERKKLMQRSRYIKAEVANRKAEMHRMAQAYRSRSLTSQSSSSAQRSARGRPRGRGTATQSSSRRRSTESAKRQQITSFIHPPNNSFDL
Regarding B4, the MAPPIT interaction score with mwh was 0.602.

B5: CG1161 (protein)
chain: MAHKRLFVYAVLLVICYLVGVTWAETAAQTFPAIGTNSNNNSNAQPAPVPAPAAPAAAAPLAKQVSAPTAAPPAKVIGQPVLAAPGKNSSNSSSTTECVCAGALLPRLDANGKELPICAECKCSHVARNTTLIKVVVIIVIWIISILVIYMLFLMCLDPLLNKRVKANYQEHTNEDDEPTPPLPAVNNQELSARANVLNRVGHQQDKWKRQVREQRRHIYDRHTMLN
On to B5, for which the MAPPIT interaction score with nw was 0.0762.

B6: Snap25 (protein)
chain: MPADPSEEVAPQVPKTELEELQINAQGVADESLESTRRMLALCEESKEAGIRTLVALDDQGEQLDRIEEGMDQINADMREAEKNLSGMEKCCGICVLPCNKSQSFKEDDGTWKGNDDGKVVNNQPQRVMDDRNGMMAQAGYIGRITNDAREDEMEENMGQVNTMIGNLRNMALDMGSELENQNRQIDRINRKGESNEARIAVANQRAHQLLK
Regarding B6, the MAPPIT interaction score with nSyb is 0.399.

B7: JIL-1 (protein)
chain: MSRLQKQNYEILSGTSTSRLKNHQHPRESESLAYEEPDQMVRNHLNGQLVANGNGKTRKNSNSETMTNGKKSKLNTEGSGSGSGKTLNYNNNNNNNNSISATNGQYTNSSSKTTSASARDYTYRETISPPTPPSPPTTNVADIVCISDAESEDGRDPEREYYDQDMEEDEPNGIEIDESSSSLSKAKSNNAAAAAAAAAAAAAAAASKASSSTTPSYAMPTSNSTPLDLDNEAHQRDLEAVTDLKYYVKLYSDEAVSLNDFKIIRVLGTGAYGRVFLVRKLTRHDAGKLYAMKVLNKITVVQKRKTAEHTKTERVVLEAIQRNPFLVSLHYAFQSSSKLYLVLDFANGGELFTHLYHSENFEESRVRVYIAEVVLALEQLHQLGIIYRDIKLENILLDGEGHIVLSDFGLSKILTAENEYRAHSFCGTLEYMAPEIIRTGPPGHDSAVDWWSVGVLTFELLTGASPFATSDGQVQQSEISRRIQKEQPMIPSSFSANARDFVLKMLEKNPKRRLGGNHRDASEIKEHPFFNGINWQELRTKRRKAPYKPTLTAEDDVQNFSNEFTDQVPEDPECDAPPSRIRLFRGYTYVAPEHLEQMRRDNHCEIQYFNTGLQNIPCRPDDLELGTRTSNGAYGTCHFVVDSSTDLVFLAKIIPLSKFRPSEVDALISCALDTTNHKNIVSYHGTFREKCETWIVMEYLSGPELTASIRMDEDSCREIFLQLVMAVRHIHSKHFIHGDLKPENIMFENREDRTVKLIDFGSACYNNRFKSWKDKPRYTLDYAPPEMLADANLVTYSPAVDIYGLGATLYTMLVGHRPYRQNEDDVDHSAAAHHELRKRMRRGTFNQRSMRWESASPAFRHLVSWCLQRDPADRPTLSDILDSEWLQYGSNDPDVDIILPQQMVVDLSEDTMEQPTGGMFDDQQQLEFMHDKSAEDEGITLVSEPMDTTVATHESRRNAAAFSSVVAPTTDDEIVHERFDPAFEVQADFYGFDENAPPLPLPEEYYSELPLPEEDRQYIPPPPALIPVEPETTFRRPRTRQQRRTESQLVQPVSVATYEDSKASLRVLMQQLPPPGDNVVARIPKRTHRVVRTLPPTFGTTKREENFYGFSKTAISWRKTRASWRHFCLLINGVQQVLKVRFKKARRVYCLPHIKEEKLDHAYEKPLTFPRPKAQLKRTKREPKVPRPPTRVQPERARAMRQLYQFQ
On to B7, for which the MAPPIT interaction score in the assay with msl-2 (MAPPIT configuration: N-C) was 0.534; with msl-2 (MAPPIT configuration: N-N), 0.0488.

B8: 128up (protein)
chain: MSTILEKISAIESEMARTQKNKATSAHLGLLKAKLAKLRRELISPKGGGGGTGEAGFEVAKTGDARVGFVGFPSVGKSTLLSNLAGVYSEVAAYEFTTLTTVPGCIKYKGAKIQLLDLPGIIEGAKDGKGRGRQVIAVARTCNLIFMVLDCLKPLGHKKLLEHELEGFGIRLNKKPPNIYYKRKDKGGINLNSMVPQSELDTDLVKTILSEYKIHNADITLRYDATSDDLIDVIEGNRIYIPCIYLLNKIDQISIEELDVIYKIPHCVPISAHHHWNFDDLLELMWEYLRLQRIYTKPKGQLPDYNSPVVLHNERTSIEDFCNKLHRSIAKEFKYALVWGSSVKHQPQKVGIEHVLNDEDVVQIVKKV
B8: the MAPPIT interaction score with nos is 0.2.

B9: lobo (protein)
chain: MPKVLFQKYKKVVSNIDPSRYSAKFKEIDEQRRSQGSESDFADEMEGEFEAEMEEMGSSEFSLSEGEPSLNIGKIDLSFPETVEEFENSPQCYPPSYYTLSPKERLLLLYAENFRKQLVLSYPKRRAMVLALPNECKVQKFVCTTIRPTAFIYTQLISSVEEIAKFVADFIQYEPLQDPINLPNRLISPETLLRKRKGNSYEMATLLVSMLIGAGHPALVVSGVAREETILNDQLAVPYPYPIVEVEVEEVKPKVEKPGQKYKLRGLPDLKSHLEEDMAEVHRQKEAEEKRIQDEIIRKQMEDLELLAVDRYHYRRSHAWVVIINNAPWSVKPKTTYTDVNGDVVEAPPTAIFIEPSTGFICETGCKQYILVDSIWNEYNYYVCKQKHQRVSELRWDLRDTKDWEHMLPGEPPEMRIYKMASDENVADEERDISEEKHLDCIGSWVERLHIGLADFEQRFPSSEKKIQYKGAIHERFSPYSQRDGKVMQLTIFNNDECTIPKVRYEYYENRSDLMRHVKYTYATDQFEEIFNKGRNDSLKSIEYFSDPSQQRKVHFFSASRIDSLELMVVEPGSLILHYKDRSDKCWYKEFEFTPAGNVLKKVTEKFLKASANDVCSNDIATRTFLFQQNKIVLKFHYTFGALTATVVEFTKPPRPDYGKELIYDEKLTKIYKANPLDPTRTNLELYRLLCEQLQYEDHLRKNFEKIFEDINNVFDLRKSEKAEPKLKFSIFDPLRNGAARAIRMRQFEEEEELKKEIASKPADFLAPYLVPYKHQEELTPEQSQNAYNACLNDLKSRFVSLLNNLQRHYEDLTSESKSLNRFLNKFENQFNNYDYKRLVQQSKDLELNKRMVQQRLTLTHEESQKKYEVVKNSLLKDPRLNFKKDDLARRASETSK
With B9, the MAPPIT interaction score with msd5 was 2.32.

B10: CG5382 (protein)
chain: MGLCKCPKRLVTNQFCFEHRVNVCEHCMVQSHPKCIVQSYLQWLRDSDYISNCTLCGTTLEQGDCVRLVCYHVFHWDCLNARQAALPANTAPRGHQCPACSVEIFPNANLVSPVADALKSFLSQVNWGRNGLGLALLSEEQSSSLKAIKPKVASQAAVSNMTKVHHIHSGGERERTKPNGHDAVSPHSVLLMDAFNPPSAGDYASSRRPLLPRQSPIGGTDRDDNKYQRRTPAELFSRWTRRFYAPSSRPPWRRTWFLVTAGILAFVLFVYLMAWLGRGGSDAVDEGWNNPNPQPNHYE
B10: in the assay with ninaD, the MAPPIT interaction score is 0.641.

B11: croc (protein)
chain: MHTLFSDQNSFTRHYAQTAAGYGSASAVAAASSASAAAAAHYAYDQYSRYPYSASAYGLGAPHQNKEIVKPPYSYIALIAMAIQNAADKKVTLNGIYQYIMERFPYYRDNKQGWQNSIRHNLSLNECFVKVARDDKKPGKGSYWTLDPDSYNMFDNGSFLRRRRRFKKKDVMREKEEAIKRQAMMNEKLAEMKPLKLMTNGILEAKHMAAHAAHFKKEPLMDLGCLSGKEVSHAAMLNSCHDSLAQMNHLAGGGVEHPGFTVDSLMNVYNPRIHHSAYPYHLNEDNLATVASSQMHHVHHAAAAHHAQQLQRHVAHVAHPLTPGGQGAGGQSSGHSPTTISTPHGPAHGGWYTPETPPSEPVPHNGQQGTPTHPGHNNNNSSSVLNHNGVGNGGGGGGGGGGGSSSVLTSSPTSALGFRDMIFEQNQSCQLDTGSPTGSLQSASPPASASVAAASAAAAAAVISSHHHHHHHHAALSGNLGQLGQLSNLSHYRPHVGHYQEYGIKYGV
Regarding B11, the MAPPIT interaction score with opa is -0.778; with prd, -0.752.
